# Laboratory results as given in PubChem BioAssay (Tox21).
# Values joined by “and” are separate entries in the source; they are usually repeats but may differ in a detail not shown here. Identical values can stand only once. Results filed as inconclusive are left out. Active and inactive are the calls of the source. Calls come from the whole dose curve; as a rule, active = well fitted activation curve with a large enough effect in the repeat runs; inconclusive = weak or mixed curves; inactive = flat fitted curve, though single readings scatter.
# Test: A CellTox Green Cytotoxicity Assay to monitor cytotoxicity in HEK293 cells - 24 hour (AID 1224875); note: nearly all actives have a fitted effect of over 45% in size
# Conditions: CellTox Green fluorescence; series mostly up to 76.8 µM; activity change: at the top concentration
# From the text: National Center for Advancing Translational Sciences [NCATS]
# NIH Chemical Genomics Center [NCGC]
# U.S. Environmental Protection Agency [EPA]
# National Institutes of Environmental Health Sciences [NIEHS]
# National Toxicology Program [NTP]
# Cell-based models are critical for drug discovery. Determining the natural cytotoxic effects resulting from test compounds is an essential research activity. A CellTox Green Cytotoxicity Assay to monitor cytotoxicity in real time of continues cell culture during 40 hours of the compound treatment was used to screen Tox21 10K library compounds in Hek293 cells. CellTox Green Cytotoxicity Assay is a nonlytic, homogeneous, biofluorescent method to measure cytotoxicity in cell culture after experimental manipulation. The assay system uses a proprietary asymmetric cyanine dye that is excluded from viable cells but preferentially stains the dead cell's DNA. […] Viable cells produce no appreciable increases in fluorescence. Therefore, the fluorescence signal produced by the binding interaction with dead cell DNA is proportional to cytotoxicity.
# The mixture of Hek293 cell suspension and reagents were dispensed at 600cells/6 ul/well in 1536-well tissue culture treated black solid bottom plates using a Multidrop dispenser. After the assay plates were incubated at a 37 C/5% CO2 incubator for 5 hours, 23 nL of compounds dissolved in DMSO, positive and negative controls was transferred to the assay plate by a pintool work station. The plates were incubated at 37 C for 40 hours. The fluorescence intensity were measured at 0h, 8h, 16h, 24h, 32h and 40h time points using ViewLux plate reader during compound treatment.
# % is set by controls: 0 for no effect and ±100 for the full control effect; potency is the fitted concentration of half-maximal effect.
SMILES,activity change,Potency
CCCCCCCCCCCCN=C(N)N,"11.7% [at 2.72 µM, stronger effect = higher value] (inactive)",
CC(C)(C#N)C(C)(C)C#N,-22.1% (inactive),
CCC(=O)O[C@@H]1C=C2CCC3C(CCC4(C)C3CC[C@@H]4OC(=O)CC)C2CC1 (stereo not given in full),"19.4% [at 35.3 µM, stronger effect = higher value] (inactive)",
CC(=O)NNc1ccccc1,-0.887% (inactive),
N#CC(C#N)=C(C#N)C#N,-1.91% (inactive),
C=CCSSCC=C,27.2% (inactive),
COc1cc(CC#N)cc(OC)c1OC,"-2.04% [at 35.3 µM, stronger effect = higher value] (inactive)",
C=C(C)C(=O)OCCCCOC(=O)C(=C)C,-1.66% (inactive),
CCCCC#N,-1.11% (inactive),
C[C@@H]1C[C@@H]([C@H](O)CC2CC(=O)NC(=O)C2)C(=O)[C@@H](C)C1,,inactive
CCCCC1C(=O)NC(=O)N(C2CCCCC2)C1=O (stereo not given),"-0.649% [at 35.3 µM, stronger effect = higher value] (inactive)",
ClCc1ccccc1Cl,3.47% (inactive),
CCC(C)Cl (stereo not given),-10.1% (inactive),
COc1ccc(C(=O)c2c(C)n(CCN3CCOCC3)c3ccccc23)cc1,"-7.2% [at 35.3 µM, stronger effect = higher value] (inactive)",
O=C1NC(=O)C(=O)C(=O)N1,-7.43% (inactive),
Cc1ncc(C[n+]2csc(CCO)c2C)c(N)n1,-6.39% (inactive),
CN1CC[C@]23c4c5ccc(O)c4O[C@H]2[C@@H](O)C=C[C@H]3[C@H]1C5,-13.1% (inactive),
CCCCCl,-9.35% (inactive),
OCC1CO1 (stereo not given),2.9% (inactive),
COc1ccc2c(c1OC)C(=O)O[C@H]2[C@@H]1c2cc3c(cc2CCN1C)OCO3,"5.2% [at 35.3 µM, stronger effect = higher value] (inactive)",

SMILES,activity change,Potency
C[C@]12C=CC3=C4CCC(=O)C=C4CC[C@H]3[C@@H]1CC[C@@H]2O,,inactive
CCCCCCCCCCCCCCCl,16.3% (inactive),
CN(C)c1ccc(N=O)cc1,,13.8 µM (active) and 19.5 µM (active)
COC(=O)C1(O)c2ccccc2-c2ccccc21,-18.8% (inactive),
C#C[C@]1(O)CC[C@H]2[C@@H]3CCC4=CC(=O)CCC4=C3C=C[C@@]21CC,"1.52% [at 35.3 µM, stronger effect = higher value] (inactive)",
Clc1ccccc1,-15.2% (inactive),
CCCBr,-10.7% (inactive),
C[N+]1(CCC(C(N)=O)(c2ccccc2)c2ccccc2)CCCCC1,"-27.2% [at 35.3 µM, stronger effect = higher value] (inactive)",
COCc1cnc(C2=NC(C)(C(C)C)C(=O)N2)c(C(=O)O)c1 (stereo not given),-10.3% (inactive),
CC(C)[C@@H](C(=O)O[C@@H](C#N)c1cccc(Oc2ccccc2)c1)c1ccc(Cl)cc1,,inactive
CCC1(CC)C(=O)NC(=O)NC1=O,"-13.3% [at 35.3 µM, stronger effect = higher value] (inactive)",
CCCC1CCCCN1 (stereo not given),"2.31% [at 35.3 µM, stronger effect = higher value] (inactive)",
CCCC(C)(COC(N)=O)COC(=O)NC(C)C (stereo not given),,inactive
CCCCCCCCP(=O)(O)O,0% (inactive),
C1CCNCC1,10.9% (inactive),
CCOP(=O)(O)C(N)=O,2.35% (inactive),
CCOP(=S)(OCC)Oc1ccc(S(C)=O)cc1 (stereo not given),-1.09% (inactive),
CC(C)(C)c1ccc(CCOc2ncnc3ccccc23)cc1,-0.0201% (inactive),
CCOc1cccc(C2(N3CCN(c4ccccc4)CC3)CCC(C)CC2)c1 (stereo not given),3.14% (inactive),
CCCN(CCC)C(=O)Cc1c(-c2ccc(Cl)cc2)nc2ccc(Cl)cn12,"3.26% [at 35.3 µM, stronger effect = higher value] (inactive)",
